Bioassay records deposited in PubChem BioAssay by The Scripps Research Institute Molecular Screening Center.
TCR CD3 inh = human TCR-CD3 binding inhibition. TAMRA-labeled TCR probe fluorescence, biochemical. hit rate 0.37% among 360,000. inhibition, % at 9.4 µM; in the data active = inhibition above about 19%;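 note: recombinant mutant TCR 2C K166C tagged with TAMRA read by polarization; 0% = receptor in buffer alone and 100% = receptor with positive control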
pPAFAH inh = pPAFAH (human) enzyme inhibition. Q13093. recombinant pPAFAH, FP-rhodamine probe fluorescence polarization. inhibition, % at 3.39 µM. hit rate 1.5% among 330,000. AID 463082;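 active = inhibition above the mean inhibition across the screen plus 3 SD, cut at about 25% in these data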;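 note: inhibitors block binding of the rhodamine activity-based probe so polarization drops; 0% = enzyme with DMSO and 100% = wells lacking pPAFAH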
Target sequence (Q13093 whole entry, looked up): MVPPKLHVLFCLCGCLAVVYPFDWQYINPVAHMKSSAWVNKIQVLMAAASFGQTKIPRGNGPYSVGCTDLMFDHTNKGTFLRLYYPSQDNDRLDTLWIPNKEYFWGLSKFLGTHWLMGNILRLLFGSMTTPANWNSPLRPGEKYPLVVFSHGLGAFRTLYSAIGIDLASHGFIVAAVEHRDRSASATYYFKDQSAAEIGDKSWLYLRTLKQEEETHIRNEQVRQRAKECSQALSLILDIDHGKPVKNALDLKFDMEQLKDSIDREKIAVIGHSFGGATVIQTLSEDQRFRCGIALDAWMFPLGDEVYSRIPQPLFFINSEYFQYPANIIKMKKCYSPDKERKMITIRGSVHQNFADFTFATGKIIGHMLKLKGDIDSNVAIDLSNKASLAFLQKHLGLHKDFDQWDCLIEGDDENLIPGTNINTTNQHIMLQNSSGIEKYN
PAFAH1B3 FP inh = blocks human PAF acetylhydrolase 1B catalytic subunit 3. Q15102. recombinant PAFAH1B3, FP-rhodamine probe, fluorescence polarization. inhibition, % at 3.39 µM. hit rate 0.28% among 340,000. AID 492972;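 active = inhibition above the screen-wide average of all tested compounds plus 3 SD, cut at about 25% in these data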;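 note: 0% = enzyme with DMSO only and 100% = wells lacking PAFAH1B3 protein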
PAFAH2 inh = PAFAH2 (human) inhibition. Q99487. recombinant PAFAH2, FP-rhodamine activity probe, fluorescence polarization. inhibition, % at 3.39 µM. hit rate 0.99% among 340,000;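 active = inhibition above the mean over all tested compounds plus 3 SD, cut at about 30% in these data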;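 note: inhibitors block probe labeling of enzyme so polarization drops; 0% = enzyme with DMSO and 100% = wells lacking PAFAH2 protein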
PAFAH1B2 inh = blocks human PAF acetylhydrolase 1b catalytic subunit 2; P68402; recombinant PAFAH1B2, FP-rhodamine activity probe, fluorescence polarization; inhibition, % at 3.39 µM; hit rate 1.2% among 340,000; AID 492953;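 active = inhibition above the mean of all tested compounds plus 3 SD, cut at about 24% in these data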;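 note: 0% = enzyme with DMSO and 100% = wells lacking PAFAH1B2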
Target sequence (P68402 whole entry, looked up): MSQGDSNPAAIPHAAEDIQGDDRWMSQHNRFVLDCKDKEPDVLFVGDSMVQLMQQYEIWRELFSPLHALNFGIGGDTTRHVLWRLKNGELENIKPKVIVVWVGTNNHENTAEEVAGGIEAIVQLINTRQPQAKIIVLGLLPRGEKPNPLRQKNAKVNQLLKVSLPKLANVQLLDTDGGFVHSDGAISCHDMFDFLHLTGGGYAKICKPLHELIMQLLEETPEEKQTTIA
PAFAH2 confirm = confirmation of human PAFAH2 inhibitors; shares compounds with PAFAH2 inh; hit rate 65% among 2,300; inhibition, % at 3.39 µM; recombinant PAFAH2, FP-rhodamine activity probe, fluorescence polarization;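 active = mean inhibition over three repeats above a set limit taken from the earlier primary screen, cut at about 30% in these data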;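 note: inhibitor blocks binding of rhodamine activity probe so polarization falls; 0% = enzyme with DMSO and 100% = wells lacking PAFAH2 protein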
Numbers without * were called inactive; . = no result given. Compounds with a hit are over-represented: about 2.7% of the library has one in this group of screens.

SMILES	TCR CD3 inh	pPAFAH inh	PAFAH1B3 FP inh	PAFAH2 inh	PAFAH1B2 inh	PAFAH2 confirm
Cc1nn(Cc2ccccc2)c(Cl)c1/C=C/C(=O)OCC(=O)NC(C)C(C)C (stereo unspecified)	1.2	3.3	0.0	67.3*	7.4	64.1*
CC(=O)Oc1ccc2c(c1)O/C(=C\c1ccncc1)C2=O	.	3.2	2.6	-7.2	0.5	.
O=C(Cc1ccccc1)NCC1COc2ccccc2O1 (stereo unspecified)	-10.7	1.4	8.0	4.6	3.9	.
CCC(=O)NC(c1ccc(C)cc1)c1ccc2cccnc2c1O (stereo unspecified)	-3.3	8.1	8.2	1.8	3.9	.
O=C(COC(=O)c1cccnc1Cl)NC1CCCCCC1	-1.9	8.4	7.2	73.3*	5.3	66.3*
COC(=O)C1=C(C)N(Cc2ccccc2C(F)(F)F)C(=NCc2cc(OC)c(OC)c(OC)c2)NC1CCc1ccccc1 (stereo unspecified)	-0.3	.	.	.	.	.
O=c1c2c(nc3nc(Cc4ccccc4)[nH]n13)CCC2	-4.9	6.5	6.9	67.3*	-2.8	59.3*
C#C[C@]1(O)CC[C@H]2[C@@H]3CCc4cc(OC5CCCC5)ccc4[C@H]3CC[C@@]21C	2.2	-0.5	-4.0	53.4*	0.9	51.2*
COc1cc2nc(COc3ccccc3[N+](=O)[O-])oc(=O)c2cc1OC	-4.8	4.9	5.5	50.5*	0.6	69.0*
CCCCC(=O)OCC(=O)C1(O)Cc2c(O)c3c(c(O)c2C(OC2CC(NC(=O)C(F)(F)F)C(O)C(C)O2)C1)C(=O)c1c(OC)cccc1C3=O (stereo unspecified)	-7.4	.	-2.6	18.9	11.5	.
COc1cc(OC)cc(-c2nnc(Nc3nc4c(F)cccc4s3)o2)c1	-1.6	24.0	13.4	35.8*	11.2	30.9*
COc1cccc(NC(=O)COC(=O)c2c(F)cccc2Cl)c1	-0.4	5.9	3.7	60.9*	3.8	58.5*
CCCc1cc(C(=O)Nc2cccc(Cl)c2C)no1	-0.1	-5.2	-5.1	7.5	4.1	.
Nc1cc(C(F)(F)F)ccc1NCCc1ccccn1	-1.4	7.3	5.1	63.6*	6.1	51.9*
CCOc1ncccc1C(=O)OC(C)C(=O)NC1CCCCC1 (stereo unspecified)	-6.0	.	2.7	1.6	0.5	.
O=C(CN1C(=O)S/C(=C\c2ccccc2)C1=O)Nc1cc([N+](=O)[O-])ccc1O	-11.3	24.0	14.7	57.0*	15.7	42.7*
Cc1ccc(NC(=O)COC(=O)/C=C/c2cccs2)cc1	11.3	5.8	-4.1	80.4*	-3.4	73.5*
N/C(Cc1ccc([N+](=O)[O-])cc1)=N\OC(=O)c1ccc2ccccc2c1	-4.0	20.5	8.1	61.9*	-0.3	53.7*
Cc1ccc(S(=O)(=O)N2CCCCC2)cc1NC(=O)COC(=O)C1CC1	-4.2	.	.	.	.	.
C=CCNC(=O)COC(=O)/C=C/c1cccs1	-1.6	-1.6	5.5	48.8*	1.1	25.6
CN(C)S(=O)(=O)c1cccc(NC(=O)COC(=O)/C=C/c2ccc3c(c2)OCO3)c1	7.6	5.5	2.1	73.8*	-0.8	62.0*
CC(CCc1ccccc1)NCC(O)c1ccc(O)c(C(N)=O)c1 (stereo unspecified)	7.1	-1.6	13.6	0.0	6.7	.
CCOCCCNC(=O)NC12CC3CC(CC(C3)C1)C2	2.9	-1.3	-3.7	9.5	6.3	.
CS(=O)(=O)c1ccc(C(=O)OCC(=O)NC2CCS(=O)(=O)C2)cc1[N+](=O)[O-] (stereo unspecified)	-1.9	3.5	14.6	3.2	-1.2	.
CSc1ncccc1C(=O)OCC(=O)NC12CC3CC(CC(C3)C1)C2	-4.6	5.2	3.0	72.0*	12.7	72.3*
SMILES	TCR CD3 inh	pPAFAH inh	PAFAH1B3 FP inh	PAFAH2 inh	PAFAH1B2 inh	PAFAH2 confirm
CCOC(=O)C1CCN(C(=O)c2ccc(NS(=O)(=O)c3ccc4[nH]c(=O)[nH]c4c3)cc2)CC1	-3.3	.	-5.7	-2.5	-0.9	.
Cc1noc(C)c1COc1ccc(C(=O)OCC(=O)NC2CCCCC2C)cc1 (stereo unspecified)	-5.2	15.0	0.5	77.2*	3.9	82.5*
CC(C)(C)C(=O)OC/C(N)=N/OC(=O)c1ccccc1	3.1	7.2	12.2	43.9*	3.8	71.4*
COc1ccc(C2OC(=O)c3ccccc3S2)cc1 (stereo unspecified)	1.0	3.9	4.7	86.2*	3.3	77.9*
Cc1cccc(OC(C)C(=O)Nc2ccc(N3CCCCC3)cc2)c1 (stereo unspecified)	0.0	6.1	10.3	4.0	3.9	.
CCNCC(=O)N1c2ccccc2CCc2ccc(NC(C)=O)cc21	-5.2	5.2	4.1	2.3	0.1	.
O=C(NCC(c1ccco1)N1CCCCC1)c1ccc(NS(=O)(=O)c2ccc(F)cc2)cc1 (stereo unspecified)	-7.1	-0.1	-3.6	-3.9	5.3	.
Cc1cccc(C(=O)O/N=C(\N)Cc2cccc3ccccc23)c1	.	6.7	-1.8	75.3*	5.4	73.7*
CC(=O)Oc1ccc(/C=C/c2nc3ccccc3c(=O)o2)cc1	-2.4	-4.6	8.7	49.6*	7.2	57.4*
S=c1nc(C2COc3ccccc3O2)[nH][nH]1 (stereo unspecified)	-0.2	2.8	7.8	1.3	7.3	.
CC(C)[C@H](NC(=O)N1c2ccccc2NC(=O)[C@@H]1C(C)C)C(=O)N[C@@H](Cc1c[nH]c2ccccc12)C(=O)O	-0.4	5.2	-1.6	-2.6	2.1	.
COc1ccc(/C=C/C(=O)OCC(=O)NC2CCCC(C)C2C)cc1 (stereo unspecified)	9.9	9.1	-3.4	82.5*	6.8	79.4*
CS(=O)(=O)c1ccc2nc(NC(=O)c3ccccc3)sc2c1	-2.9	-1.5	6.2	-1.5	2.8	.
COc1ccc(CNCCS(=O)(=O)NN2CCOCC2)cc1	1.4	2.0	4.4	6.0	0.1	.
CCOc1ccc2noc3c2c1C(=O)c1ccccc1-3	11.0	21.1	19.0	31.4*	17.6	19.4
COc1ccc(C(=O)OCC(=O)N2CCc3ccccc3C2)cc1OC	2.0	5.0	5.5	53.4*	5.6	44.6*
O=C(COC(=O)C1CC1)NCc1ccc(Cl)cc1Cl	-2.9	4.8	3.5	64.2*	5.2	46.1*
CCOC(=O)c1c(NC(=O)COc2ccccc2OCC)sc2c1CC(C)(C)NC2(C)C	.	5.7	0.4	4.5	3.7	.
N/C(Cc1ccc([N+](=O)[O-])cc1)=N\OC(=O)c1ccco1	0.9	1.5	1.4	39.0*	7.2	36.8*
O=c1oc2ccccc2cc1-c1nc2c(s1)CCc1ccccc1-2	3.7	5.3	1.6	-6.6	0.8	.
CCN(c1ccc(NC(=O)COC(=O)/C=C/c2cccs2)cc1)C(C)C	4.2	10.0	3.1	42.2*	3.1	23.6
CCOc1ncccc1C(=O)OCC(=O)NCc1cccs1	4.4	15.2	5.8	39.5*	3.3	27.0
CCC(CO)Nc1ccn2nc(-c3cccc(Cl)c3)cc2n1 (stereo unspecified)	-2.2	.	.	.	.	.
COc1cccc(-c2nc3ccccc3c(=O)o2)c1	2.0	-7.0	4.5	68.4*	2.8	73.1*
COc1cccc(/C=C2\SC(=S)N(C(Cc3ccccc3)C(=O)O)C2=O)c1 (stereo unspecified)	5.9	3.4	-0.5	32.7*	4.6	16.1
